Source: PubChem (several laboratories)
An excerpt weighted towards active compounds, which were near 4% of everything screened.
HSV augment – increases HSV replication in cells; HSV replication augmentation in cells, fold increase; maximum fold increase; hit rate 0.005% among 220,000; AID 1956; in the data active means maximum fold increase above about 1.5; inconclusive means no clear call, values can overlap the other calls; tested in PC3 cells
Measles CPE – protection of cells from measles virus; protection (pct of control), % at 4 µM; hit rate 1.5% among 140,000; Measles virus-infected cells, CPE protection, absorbance; AID 841; in the data active means protection mostly above about 24%, no sharp cut-off; inactive means mostly below about 26%
ROMK primary – human ROMK K+ channel modulation, primary screen. hit rate 2% among 130,000. B-score at 10 µM. Tet-inducible ROMK, thallium flux fluorescence; actives lie on both sides;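 active means signal ratio slope over the read window, or its plate-corrected B-score, at least 3 SD from the plate mean, either direction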;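 further: B-score of the F/F0 ratio slope over 7 to 12 s after thallium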
Target sequence (P48048 whole entry, looked up): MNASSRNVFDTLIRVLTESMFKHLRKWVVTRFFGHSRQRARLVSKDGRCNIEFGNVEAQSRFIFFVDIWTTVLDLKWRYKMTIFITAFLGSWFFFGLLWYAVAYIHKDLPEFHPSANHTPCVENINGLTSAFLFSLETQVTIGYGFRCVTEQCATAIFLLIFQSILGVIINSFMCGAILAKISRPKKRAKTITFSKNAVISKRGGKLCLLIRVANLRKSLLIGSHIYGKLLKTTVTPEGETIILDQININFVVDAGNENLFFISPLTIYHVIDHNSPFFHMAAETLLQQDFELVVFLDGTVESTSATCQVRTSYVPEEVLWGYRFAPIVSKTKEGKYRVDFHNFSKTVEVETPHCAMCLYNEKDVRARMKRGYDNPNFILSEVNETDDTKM
Cl transport mod – modulators of human KCC2 chloride dependent transport; B-score of Tl+ flux slope (higher = more flux/activation; lower = inhibition) at 10 µM; hit rate 2.2% among 190,000; AID 1456; Q9H2X9; KCC2 cells, thallium flux FluoZin-2 fluorescence;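 active means thallium flux slope and its plate-corrected score both differing from the plate sample mean at a set confidence after two filtering rounds, in either direction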;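 further: slope of fluorescence scaled to starting intensity during 10 to 20 s after thallium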
Arbovirus inh – arbovirus infection inhibition | AID 1251 | hit rate 0.37% among 200,000 | arbovirus infection cell-based antiviral screen | inhibition, % at 10 µM; in the data active means inhibition above about 30%
The depositor's hits bear a star; i = inactive; ? = inconclusive; / = not tested or not shown.

SMILES | HSV augment | Measles CPE | ROMK primary | Cl transport mod | Arbovirus inh
COc1ccc(CCNC(=O)COC(=O)c2ccco2)cc1OC | i | 39.0* | 0.195 | 0.0299 | 2.6
CC(=O)Nc1cccc(NC=C(C#N)C#N)c1 | i | / | -0.444 | 1 | 1.1
O=c1cc(-c2ccccc2Cl)oc2ccc([N+](=O)[O-])c(O)c12 | i | 23.8 | 0.351 | 2.41 | 7.9
Cc1nn(-c2ccccc2)c(N)c1-c1ccccc1 | i | / | 0.408 | -0.338 | -5.3
Cn1c(=O)c(C(=S)NC(=O)C2CC2)c(N)n(Cc2ccccc2)c1=O | i | 2.8 | 1.24 | 10.5* | 2.3
S=c1[nH]nc(-c2ccncc2)n1/N=C/c1cccc2ccccc12 | i | 29.3* | -0.399 | 0.918 | 5.1
Cn1cccc1/C=C1\Cc2ccccc2C1=O | i | / | -1.06 | -0.421 | -6.1
Cc1cc(C)nc(/N=C2\NC(=O)CC(C(=O)O)N2c2ccc(Oc3ccccc3)cc2)n1 (centres undefined) | i | 12.1 | / | 0.183 | 0.5
O=C1/C(=C/c2ccncc2)CCC/C1=C\c1ccncc1 | i | / | -3.32* | -1.18 | -28.8
CCC1Oc2ccc(C)cc2N(CC(=O)N2CCN(c3ccc(F)cc3)CC2)C1=O (centres undefined) | i | 28.4* | / | -2.36 | 11.9
O=[N+]([O-])c1ccc(-c2ccc(/C=N/Nc3nc(N4CCCC4)nc(N4CCCC4)n3)o2)cc1 | i | / | -0.621 | 0.958 | -14.1
Cn1c[n+](C)cc1-c1ccc(/C(N)=N/O)cc1 | i | 10.4 | 0.423 | 0.591 | -0.6
CC(C)c1nc2oc3c(N(C)CCO)ncnc3c2c2c1CCC2 | i | / | 0.0135 | -1.03 | /
C/C(=N\NC(=O)c1ccccc1)c1ccc(NC(=O)c2cccs2)cc1 | i | 2.9 | / | 0.115 | 25.9
Cc1cccc(C2c3[nH]c4ccccc4c3CCN2C(=O)c2cc(CC(C)C)nc(C)n2)n1 (centres undefined) | i | / | -0.305 | -0.128 | -0.9
S=C(Nc1ccc(Cl)cc1)c1nc2ccccc2[nH]1 | i | 12.7 | 0.0503 | 29.6* | -16.1
CCOc1cc(-c2cc(-c3ccc(C)cc3)nc(N)c2C#N)ccc1O | i | 12.7 | 0.33 | / | -11.9
Cc1c(N2C(=O)CS/C2=N\N=C\c2ccccc2O)c(=O)n(-c2ccccc2)n1C | i | 14.6 | / | 0.136 | -3.1
C=CCN(CC=C)S(=O)(=O)c1ccc(NC(=S)NC(=O)c2ccco2)cc1 | i | 12.2 | / | 8.14* | -4.4
CCCCn1c(=NC(=O)c2cccnc2)c(C#N)cc2c(=O)n3cccc(C)c3nc21 | / | 5.5 | 0.75 | -0.278 | -8.3
FC(F)(F)c1cnc(NNC(=S)Nc2ccccc2Cl)c(Cl)c1 | i | 6.3 | / | 28.9* | -7.4
COc1cc(/C=c2\s/c(=C(/C#N)C(=O)N3CCCC3)n(-c3ccccc3)c2=O)ccc1O | ? | 11.2 | -1.68 | -2.1 | -9.7
COC(=O)c1sc(NC(=S)NC(=O)c2ccccc2)nc1C | i | 8.4 | / | 35.3* | 2.4
COC(=O)c1cccc(C23CC4(C2)[C@H](CN(Cc2cccnc2)[C@@H]4c2ccccc2)C3c2ccc(Cl)nc2)c1 (some centres undefined) | i | / | / | 0.0318 | /
CCCNC(=O)C(=O)N/N=C/c1cccs1 | i | 50.1* | / | 0.0497 | -7.2
SMILES | HSV augment | Measles CPE | ROMK primary | Cl transport mod | Arbovirus inh
Cc1ccc(-c2[nH]n3c(=O)c4c(nc3c2C)CCCC4)cc1 | i | 31.0* | / | / | -6.4
O=C(NCCCN1CCN(Cc2ccccc2)CC1)c1nnc(Cc2c(F)cccc2Cl)o1 | i | 39.0* | / | -2.84 | 8.0
S=c1[nH]nc(-c2ccccn2)n1/N=C/c1ccc(Br)s1 | i | 6.0 | / | 25.8* | -6.5
COc1ccc(-c2nc3ccccc3c(C(=O)Nc3ccc(S(=O)(=O)Nc4cc(C)on4)cc3)c2C)cc1 | i | 8.2 | 4.15* | 0.0823 | -5.7
CN(CCCN1CCOCC1)Cc1cn(C)nc1-c1ccccc1F | i | / | 0.842 | -0.25 | 1.4
COc1ccc(CCC(N)=O)cc1OC | i | 27.3* | 1.17 | / | -5.1
Cc1cc(=O)oc(C)c1C(=O)NC1CCCCCCC1 | i | / | -0.137 | -1.22 | 6.6
CC1CCCCC1n1c(=S)[nH]c2ccccc2c1=O (centres undefined) | i | 19.8 | / | 187* | -35.2
CCCOc1ccc(C(=O)NCCC(=O)NCCCC(=O)OCC)cc1 | i | 9.3 | / | / | 5.8
CCC1CCCCN1CCCn1c(=S)[nH]c2ccccc2c1=O (centres undefined) | i | 4.3 | -0.124 | 9.23* | 8.3
CCOC(=O)c1ccccc1NC(=O)CSc1nnc(COc2ccccc2)n1CC | i | 52.6* | / | -1.46 | 23.4
COC(=O)c1ccc(NC(=O)[C@H](C)NC(N)=O)cc1 | i | / | 0.338 | 0.00664 | /
CCN(CC)C(=S)NC(=O)c1cc(OC)c(OC)c(OC)c1 | i | / | 0.177 | 1.2 | -2.6
C/C(=N\N1CCN(C2c3ccccc3-c3ccccc32)CC1)c1cccnc1 | i | 13.2 | / | -0.0106 | -21.1
Cc1c(C(=O)N2CCC(Cc3ccccc3)CC2)cccc1[N+](=O)[O-] | i | / | -0.534 | -2.26 | -2.8
COc1ccc(NC(=O)Cc2ccccc2)cn1 | i | / | -0.0392 | -0.495 | 2.3
O=C1OCC2=C1C(c1ccc(F)cc1)c1cc3c(cc1N2)OCO3 (centres undefined) | i | / | 2.77* | -0.00974 | -14.4
O=S(=O)(Nc1ccc(Cc2ccncc2)cc1)c1cccs1 | i | 45.8* | / | -0.417 | 8.9
CCN(Cc1ccncc1)C(=O)c1ccc2c(c1)S(=O)(=O)c1ccccc1C2=O | i | / | -0.376 | 0.22 | 7.5
O=c1c2c(nc3c(-c4cccc(Br)c4)c[nH]n13)CCCC2 | i | 1.6 | / | 20.5* | -10.1
O=C(O)c1ccccc1C(=O)N1CCN(c2ccccc2)CC1 | i | 45.2* | 1.3 | 0.917 | 4.5
CC12CCC(C(=O)N(CC3CO3)C1=O)C2(C)C (centres undefined) | i | / | / | 0.0276 | 8.6
CCN(CC)CC(=O)c1c(N)n(Cc2ccccc2)c(=O)n(C)c1=O | i | / | 0.685 | 0.409 | -4.0
Cc1ccc(NS(=O)(=O)c2ccc3c(c2)oc(=O)n3C)cc1F | i | 45.5* | / | -0.124 | 20.9
CCC(C)N1C(=O)/C(=C/c2c(NCCCOC(C)C)nc3c(C)cccn3c2=O)SC1=S (centres undefined) | ? | 8.6 | / | -0.121 | -3.8
SMILES | HSV augment | Measles CPE | ROMK primary | Cl transport mod | Arbovirus inh
CCCCn1c(SCC(=O)NCc2ccco2)nc2ccccc2c1=O | i | 6.9 | -1.2 | 9.11* | 10.1
COc1ccc(C(=O)CSc2nc3nc(C)cc(C)c3c(=O)[nH]2)cc1OC | / | / | / | -0.0641 | /
NNc1nc2ccccc2nc1C(F)(F)F | i | / | -0.541 | 2.82 | 0.0
O=C(CSc1nccc(=O)[nH]1)N1N=C2/C(=C/c3ccco3)CCCC2C1c1ccco1 (centres undefined) | i | / | 0.325 | -0.101 | 49.5*
Cc1ccccc1N=Nc1ccc(O)c2ncccc12 | i | 0.6 | 0.556 | 41.4* | -23.4
O=C(/C=C/c1ccccc1)c1cc(Br)ccc(=O)c1O | ? | 6.8 | -1.03 | 15.6* | -5.5
Cc1cccc(C(=O)Nc2ccccc2C(=O)OCc2c(C)noc2C)c1 | i | 89.6* | 0.00551 | -0.868 | 2.4
Cc1ccc(N2C(=O)Nc3ccc(Br)cc3C2(O)C(=O)NCCCN(C)C)cc1C (centres undefined) | i | 50.0* | -0.0993 | 0.0287 | 5.7
